We go through eight compounds from PubChem BioAssay (Tox21).

Structures are written as SMILES. Records with an inconclusive call do not appear. Activity calls are given as the source filed them. Unless noted, calls follow the shape of the full dose curve.

A short description of assay [1]: Nuclear factor erythroid 2-related factor 2/antioxidant responsive element (Nrf2/ARE) small molecule agonists: qHTS cell viability counter screen in human keratinocytes (AID 1919968; active = well fitted curve in the direction sought with a large enough effect in the repeat runs; an effect the other way counts as inactive or inconclusive; also: nearly all actives have a fitted effect of over 55% in size; also: potency is read from the fitted curve at half-maximal effect). Put shortly:
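Cells of the KeratinoSens line were plated at 1,500 per well and left for 5 h before compound transfer from DMSO stocks. After a 23 h incubation (37 C, 5% CO2), CellTiter-Fluor was added. Signal was taken as fluorescence intensity 1 h later.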
Background: Quantitative high-throughput screening tests each substance at several concentrations.

Assay [2] in a line: Nuclear factor erythroid 2-related factor 2/antioxidant responsive element (Nrf2/ARE) small molecule agonists: luciferase reporter gene qHTS assay in human keratinocytes (AID 1919969). Also: nearly all actives have a fitted effect of over 35% in size. Also: potency is read from the fitted curve at half-maximal effect. On the technique in general: In a reporter assay the amount or activity of a reporter protein is the signal.
The target of assay [3] is Gonadotropin-releasing hormone receptor (Homo sapiens) (UniProt P30968). Briefly: Human gonadotropin-releasing hormone receptor (GnRHR) small molecule agonists, calcium flux assay in GnRHR-HEK293 cells (AID 1920063). Also: nearly all actives have a fitted effect of over 35% in size. Put shortly: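 Compounds dissolved in DMSO are pin-transferred onto dye-loaded GnRHR-HEK293 cells, which were seeded 18 h before at 37 C/5% CO2. Calcium signal is read as fluorescence intensity at 1 s intervals for 3 min.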
Gonadotropin-releasing hormone receptor (Homo sapiens), sequence (P30968 whole entry, looked up): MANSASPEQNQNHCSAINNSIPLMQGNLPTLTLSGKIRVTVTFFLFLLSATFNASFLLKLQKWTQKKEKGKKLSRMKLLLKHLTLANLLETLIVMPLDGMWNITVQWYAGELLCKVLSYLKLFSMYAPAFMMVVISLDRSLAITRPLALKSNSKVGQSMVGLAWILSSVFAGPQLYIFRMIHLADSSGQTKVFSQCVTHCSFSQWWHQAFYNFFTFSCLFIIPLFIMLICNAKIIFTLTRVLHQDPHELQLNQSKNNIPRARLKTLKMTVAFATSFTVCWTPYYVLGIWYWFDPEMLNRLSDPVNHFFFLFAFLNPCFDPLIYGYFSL
On the technique in general: Calcium flux is commonly read through the fluorescence of an indicator in the cells.

Assay [4] deals with KiSS-1 receptor (Homo sapiens) (UniProt Q969F8). Briefly: Human kisspeptin (KISS1R) small molecule agonists, calcium flux assay in KISS1R-HEK293 cells (AID 1920064; active = well fitted curve in the direction sought with a large enough effect in the repeat runs; an effect the other way counts as inactive or inconclusive). The procedure, abridged: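 Cell line: HEK293, stable human KISS1R. Dye loading 1 h at 37 C after 18 h culture. Read: kinetic fluorescence, 480/540 nm, 3 min at 1 s intervals.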
KiSS-1 receptor (Homo sapiens), sequence (Q969F8 whole entry, looked up): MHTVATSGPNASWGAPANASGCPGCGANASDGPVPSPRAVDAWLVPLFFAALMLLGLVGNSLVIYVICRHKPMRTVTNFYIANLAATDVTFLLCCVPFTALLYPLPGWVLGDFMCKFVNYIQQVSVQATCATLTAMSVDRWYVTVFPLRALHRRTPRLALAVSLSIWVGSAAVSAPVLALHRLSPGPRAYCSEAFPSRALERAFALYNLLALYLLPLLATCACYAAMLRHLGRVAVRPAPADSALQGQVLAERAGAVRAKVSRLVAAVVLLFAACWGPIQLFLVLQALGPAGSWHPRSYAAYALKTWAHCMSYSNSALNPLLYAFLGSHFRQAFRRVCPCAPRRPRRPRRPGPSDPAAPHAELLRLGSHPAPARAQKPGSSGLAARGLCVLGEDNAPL
Assay [5] is described as follows: G protein-coupled receptor (GPCR) small molecule agonists, calcium flux assay: HEK293 wild type cell line counter screen (AID 1920065). Put shortly: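 Tox21 10K compounds, 15 concentrations each in triplicate, pin-transferred in DMSO onto dye-loaded cells; kinetic read at 480/540 nm for 3 min, 1 s intervals.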
Assay [6] can be described thus: p53 small molecule agonists, cell-based qHTS assay with rat liver microsomes (AID 1963578). Put shortly: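 p53RE-bla cells, 4,000/well, pre-incubated 5 h, then given compounds plus rat liver microsomes (0.5 mg/mL final) and NADPH (0.5 mg/mL final). Incubation 16 h at 37 C; beta-lactamase reporter read by LiveBLAzer fluorescence after 2 h at room temperature.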
A short description of assay [7]: p53 small molecule agonists, cell-based qHTS assay with rat liver microsomes: qHTS cell viability counter screen (AID 1963580). Also: nearly all actives have a fitted effect of over 45% in size. The procedure, abridged: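 After the beta-lactamase ratio was read, CellTiter-Glo was added to the same wells and luminescence measured at 30 min; cells had been treated 16 h at 37 C with compounds, rat liver microsomes and NADPH (0.5 mg/mL final each).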

Assay [8] in a line: p53 small molecule agonists, cell-based qHTS assay: qHTS cell viability counter screen (AID 1963581). Also: nearly all actives have a fitted effect of over 45% in size. Also: potency is read from the fitted curve at half-maximal effect. Put shortly: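 ATP content measured by luminescence in HCT-116 p53RE-bla cells treated 16 h at 37 C, same wells as the reporter screen.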
The nature of assay [9]: p53 small molecule agonists, cell-based qHTS assay (AID 1963582; active = well fitted activation curve with a large enough effect in the signal ratio in the repeat runs, not every such curve was filed as active; the % refers to the signal ratio). Put shortly:
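16 h compound exposure (37 C) of p53 response element–bla cells, preceded by 5 h recovery at 37 C/5% CO2; read-out via LiveBLAzer B/G FRET substrate, 2 h RT, fluorescence intensity.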

Assay [10] can be described thus: cAMP Responsive Elements (CRE) small molecule agonists, cell-based qHTS assay (AID 1963590). Put shortly:
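HEK 293T cells stably bearing CRE-bla were plated at 2,000 cells per well and rested 18 h. Compounds, positive controls or DMSO were added for 3 h at 37 C. LiveBLAzer B/G substrate was then loaded for 2 h at room temperature.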

A short description of assay [11]: cAMP Responsive Elements (CRE) small molecule antagonists, cell-based qHTS assay (AID 1963591; active = well fitted inhibition curve with a large enough effect in the signal ratio in the repeat runs, not every such curve was filed as active; the % refers to the signal ratio). Put shortly:
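First, CRE-bla HEK293T cells settled 18 h at 37 C. Next, compound and 0.25 uM final NKH477 were applied for 3 h. Last, LiveBLAzer B/G substrate was loaded for 2 h at room temperature.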

For assay [12], the target named is Beta-2 adrenergic receptor (Homo sapiens) (UniProt P07550). Briefly: Adrenergic beta2 receptor (ADRB2) small molecule antagonists, cell-based qHTS assay (AID 1963592). Also: series mostly up to about 92 µM; nearly all actives have a fitted effect of over 50% in size. Put shortly: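 Assay format: CHO-ADRB2 cells, 18-20hr seeding at 37C/5% CO2, then compound plus 1nM isoproterenol agonist mix for 0.5hr RT. Homogeneous time-resolved fluorescence cAMP detection after 1hr, expressed as 665/615 nm ratio.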
Beta-2 adrenergic receptor (Homo sapiens), sequence (P07550 whole entry, looked up): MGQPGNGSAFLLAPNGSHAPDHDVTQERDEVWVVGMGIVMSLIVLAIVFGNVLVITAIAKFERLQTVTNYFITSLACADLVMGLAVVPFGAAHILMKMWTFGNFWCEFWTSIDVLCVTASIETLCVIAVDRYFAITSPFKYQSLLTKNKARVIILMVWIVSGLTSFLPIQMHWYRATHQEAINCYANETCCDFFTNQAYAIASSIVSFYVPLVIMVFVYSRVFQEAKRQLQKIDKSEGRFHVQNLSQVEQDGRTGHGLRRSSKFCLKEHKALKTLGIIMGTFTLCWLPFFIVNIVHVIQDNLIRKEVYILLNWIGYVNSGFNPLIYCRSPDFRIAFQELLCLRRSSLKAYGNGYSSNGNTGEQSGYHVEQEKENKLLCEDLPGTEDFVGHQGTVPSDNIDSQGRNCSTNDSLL

In assay [13] the target is D(2) dopamine receptor (Homo sapiens) (UniProt P14416). Briefly: Dopamine D2 receptor (DRD2) small molecule agonists, cell-based qHTS assay (AID 1963594). Also: nearly all actives have a fitted effect of over 35% in size. The procedure, abridged:
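HEK293 cells stably expressing human DRD2, pre-treated with PDE inhibitor Ro20-1724 (0.1 mM final) and compound 10 min at room temperature, then stimulated with NKH477 (200nM […]) for 30 min. cAMP read by HTRF (665/620 nm).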

Assay [14] concerns the target 5-hydroxytryptamine receptor 2A (Homo sapiens) (UniProt P28223). Briefly: 5-hydroxytryptamine receptor 2A (HTR2A) small molecule agonists, cell-based qHTS assay (AID 1963587). Also: nearly all actives have a fitted effect of over 30% in size. The procedure, abridged:
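CHO cells stably expressing human HTR2A, plated 18 h, loaded with calcium dye 1 h at 37 C. Agonist mode: compounds added and intracellular calcium fluorescence recorded kinetically for 2 min at 1 sec intervals.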

For assay [15], the target named is Muscarinic acetylcholine receptor M1 (Homo sapiens) (UniProt P11229). Briefly: Cholinergic receptor muscarinic 1 (CHRM1) small molecule antagonists, cell-based qHTS assay (AID 1963588). Also: nearly all actives have a fitted effect of over 40% in size. Also: potency is read from the fitted curve at half-maximal effect. Put shortly: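 Compounds were tested at 15 concentrations in three independent runs. Dye-loaded CHRM1-CHO cells were exposed 5 min at room temperature before stimulation by acetylcholine added at 50nM. Intracellular calcium was read kinetically on FDSS for 3 min.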
Muscarinic acetylcholine receptor M1 (Homo sapiens), sequence (P11229 whole entry, looked up): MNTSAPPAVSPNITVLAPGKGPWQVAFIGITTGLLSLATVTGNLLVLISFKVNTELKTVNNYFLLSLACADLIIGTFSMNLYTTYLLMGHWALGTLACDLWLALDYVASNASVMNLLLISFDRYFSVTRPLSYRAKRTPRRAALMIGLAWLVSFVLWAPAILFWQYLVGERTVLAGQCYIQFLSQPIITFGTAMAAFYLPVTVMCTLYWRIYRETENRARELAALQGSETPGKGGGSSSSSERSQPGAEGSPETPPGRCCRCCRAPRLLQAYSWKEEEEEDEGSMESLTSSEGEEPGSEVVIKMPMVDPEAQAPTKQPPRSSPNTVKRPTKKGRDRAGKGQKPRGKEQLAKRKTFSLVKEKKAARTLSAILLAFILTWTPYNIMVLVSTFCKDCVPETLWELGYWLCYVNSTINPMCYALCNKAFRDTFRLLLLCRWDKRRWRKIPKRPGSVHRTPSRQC

For assay [16] the target is unchanged. Briefly: Cholinergic receptor muscarinic 1 (CHRM1) small molecule agonists, cell-based qHTS assay (AID 1963589). Also: nearly all actives have a fitted effect of over 35% in size. The procedure, abridged: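 Homogeneous fluorescence calcium flux, agonist mode. Human M1-expressing CHO cells; compound dosed at 15 concentrations, three independent runs; signal sampled every 1 sec.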
Assay [17] has as its target D(2) dopamine receptor (Homo sapiens) (UniProt P14416). Briefly: Dopamine D2 receptor (DRD2) small molecule antagonists, cell-based qHTS assay (AID 1963595; active = well fitted inhibition curve with a large enough effect in the signal ratio in the repeat runs, with a control signal flat; the % refers to the signal ratio; also: potency is read from the fitted curve at half-maximal effect). Put shortly: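 Stable D2 receptor HEK293 line, 24 h after seeding. Compound preincubated 10 min, then quinpirole (12 nM) with forskolin analogue NKH477 (200 nM), 30 min, room temperature. Detection by time-resolved FRET of cAMP.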

Assay [18] in a line: p53 small molecule agonists, cell-based qHTS assay with human liver microsomes: qHTS cell viability counter screen (AID 1963579). Also: nearly all actives have a fitted effect of over 45% in size. Also: potency is read from the fitted curve at half-maximal effect. The procedure, abridged: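 p53RE-bla cells, 4,000/well, dosed 5 hours after plating, with human liver microsomes (0.5 mg/mL final) plus NADPH (0.5 mg/mL final), 16 hours at 37 C. Viability read as CellTiter-Glo luminescence after 30 min at room temperature.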

The target in assay [19] is 5-hydroxytryptamine receptor 2A (Homo sapiens) (UniProt P28223). Briefly: 5-hydroxytryptamine receptor 2A (HTR2A) small molecule antagonists, cell-based qHTS assay (AID 1963586). Also: nearly all actives have a fitted effect of over 45% in size. Put shortly:
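CHO cells stably expressing human HTR2A were plated for 18 h at 37 C, then loaded with calcium dye for 1 h. Compounds were preincubated 5 min at room temperature before DOI (4 nM solution) was added. Kinetic fluorescence was read for 3 min.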

Assay [20] has as its target Beta-2 adrenergic receptor (Homo sapiens) (UniProt P07550). Briefly: Adrenergic beta2 receptor (ADRB2) small molecule agonists, cell-based qHTS assay (AID 1963593). Also: potency is read from the fitted curve at half-maximal effect.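 As to activation: CHO cells stably overexpressing human ADRB2.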 Put shortly: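 CHO cells stably over-expressing ADRB2 were plated overnight at 37C, then dosed with compounds plus a stimulation mix containing 100uM IBMX and 25uM Ro-20-1724 for 0.5hr at room temperature. cAMP was measured by HTRF competition, 1hr.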

5-hydroxytryptamine receptor 2A (Homo sapiens), sequence (P28223 whole entry, looked up): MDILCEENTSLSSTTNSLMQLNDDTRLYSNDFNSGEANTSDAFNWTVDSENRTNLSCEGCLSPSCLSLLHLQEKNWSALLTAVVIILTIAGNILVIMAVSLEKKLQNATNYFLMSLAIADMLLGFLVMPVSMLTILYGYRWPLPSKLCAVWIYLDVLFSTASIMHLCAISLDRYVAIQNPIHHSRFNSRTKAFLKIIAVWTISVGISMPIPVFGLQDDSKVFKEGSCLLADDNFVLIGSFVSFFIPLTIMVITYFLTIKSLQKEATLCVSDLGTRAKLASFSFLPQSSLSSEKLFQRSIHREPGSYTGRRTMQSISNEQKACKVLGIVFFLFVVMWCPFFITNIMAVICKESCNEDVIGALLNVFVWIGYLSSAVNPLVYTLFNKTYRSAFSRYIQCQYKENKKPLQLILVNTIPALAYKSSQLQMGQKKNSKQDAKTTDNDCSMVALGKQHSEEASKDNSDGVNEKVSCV
D(2) dopamine receptor (Homo sapiens), sequence (P14416 whole entry, looked up): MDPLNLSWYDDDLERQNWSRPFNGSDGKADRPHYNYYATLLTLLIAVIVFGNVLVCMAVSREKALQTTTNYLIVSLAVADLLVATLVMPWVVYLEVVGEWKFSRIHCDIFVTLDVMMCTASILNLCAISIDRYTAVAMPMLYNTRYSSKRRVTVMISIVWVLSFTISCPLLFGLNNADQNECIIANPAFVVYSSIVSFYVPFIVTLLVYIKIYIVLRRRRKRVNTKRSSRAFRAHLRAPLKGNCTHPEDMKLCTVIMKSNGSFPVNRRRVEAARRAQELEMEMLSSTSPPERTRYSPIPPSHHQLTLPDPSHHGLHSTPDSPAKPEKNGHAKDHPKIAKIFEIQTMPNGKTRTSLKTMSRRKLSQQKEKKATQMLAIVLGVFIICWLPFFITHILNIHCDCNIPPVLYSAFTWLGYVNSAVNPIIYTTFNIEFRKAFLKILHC

Consider `CCC1(c2ccccc2)C(=O)NC(=O)NC1=O`, for which the Potency result in assay [1], in assay [2], in assay [3], in [4], in assay [5] and in assay [6] was “inactive” throughout. Also, the Potency result in assay [7], in assay [8], in assay [9], in [10], in assay [11] and in [12] was “inactive” each time. Further, the Potency entry in [13] was “inactive”.
As to `O=c1oc2ccccc2c(O)c1C1CCCc2ccccc21` (configuration not stated), the Potency result in assay [1], in assay [2], in [3], in [4], in assay [5] and in assay [6] was “inactive” each time. In addition, the Potency entry in assay [7], in assay [8], in assay [9], in assay [14], in assay [15] and in [16] was “inactive” throughout. Further, the Potency entry in assay [10], in assay [11], in [13] and in assay [17] was “inactive” each time.
Take `N#CSCc1ccccc1`: the Potency result in assay [1], in assay [3], in [4], in assay [5], in assay [6] and in assay [18] was “inactive” throughout. In addition, the Potency entry in [8], in assay [19], in assay [14], in assay [15], in assay [16] and in [10] was “inactive” in each case. Also, the Potency entry in assay [12], in [20] and in assay [13] was “inactive” in each case. Moreover, the Potency in [2] was 68.9 µM (active).
With `C#CC(O)(C=CCl)CC` (configuration not stated), the Potency result in [1], in assay [2], in assay [3], in assay [4], in assay [5] and in assay [6] was “inactive” throughout. Moreover, the Potency entry in assay [18], in [9], in assay [14], in [15], in assay [16] and in assay [11] was “inactive” throughout. Further, the Potency entry in [12], in assay [20], in [13] and in [17] was “inactive” each time.
Take `N#C/C=C/c1ccccc1`: the Potency result in [1], in [2], in assay [3], in assay [4], in assay [5] and in assay [6] was “inactive” in each case. Further, the Potency entry in assay [18], in assay [8], in [19], in assay [14], in assay [15] and in assay [16] was “inactive” in each case. For the same compound, the Potency result in assay [10], in assay [11], in assay [13] and in assay [17] was “inactive” each time.
Regarding `C=CC(=O)OCC(COC(=O)C=C)(COC(=O)C=C)COC(=O)C=C`, the Potency in [1] is 9.69 µM (active); in [2] it was 6.11 µM (active); in assay [18], 4.08 µM (active); in [8], 10.2 µM (active); in assay [20] it was 24.3 µM (active); in assay [17], 54.5 µM (active). Also, the Potency result in assay [3], in [4], in assay [5], in assay [6], in [19] and in [14] was “inactive” each time. Moreover, the Potency result in [15], in assay [16], in [12] and in assay [13] was “inactive” in each case.
Turning to `CC(CC(C(N)=O)(c1ccccc1)c1ccccc1)N(C)C` (configuration not stated), the Potency entry in [1], in assay [2], in assay [3], in [4], in [5] and in [6] was “inactive” throughout. The Potency entry in assay [7], in assay [9], in assay [19], in assay [14], in [16] and in assay [10] was “inactive” each time. The Potency result in assay [11], in [12], in assay [20] and in assay [13] was “inactive” throughout. Also, the Potency in assay [15] is 8.2 nM (active).
For the compound `OC(c1ccccc1)(c1ccccc1)C1CCNCC1`, the Potency entry in assay [1], in assay [2], in [3], in [4], in assay [5] and in assay [6] was “inactive” each time. Moreover, the Potency entry in [7], in [8], in assay [9], in assay [14], in [16] and in assay [10] was “inactive” throughout. The Potency entry in [11], in assay [12], in assay [20] and in assay [13] was “inactive” throughout. For the same compound, the Potency in assay [15] is 4600 nM (active).
